The source of these data is PubChem BioAssay (Tox21).

Where “and” joins values, the source holds several entries; their conditions need not be identical. Identical values can stand only once. Results filed as inconclusive are left out. A call without a number means that no potency is given here. Calls of active or inactive are those of the source. Calls come from the whole dose curve; as a rule, active = well fitted cell-killing curve with a large enough effect in the repeat runs; inconclusive = weak or mixed curves, or effect the other way; inactive = no such curve, though single readings can be large or run the other way.
Potency is the fitted concentration of half-maximal effect.

This test in a line: qHTS assay to identify small molecule antagonists of the thyroid receptor (TR) signaling pathway - cell viability counter screen (AID 743064). Note: nearly all actives have a fitted effect of over 50% in size. The following applies: GH3.TRE-Luc viability, CellTiter-Fluor, 24 h; series mostly up to 70.3 µM. From the text:
National Center for Advancing Translational Sciences [NCATS]
NIH Chemical Genomics Center [NCGC]
U.S. Environmental Protection Agency [EPA]
National Institutes of Environmental Health Sciences [NIEHS]
National Toxicology Program [NTP]
U.S. Food and Drug Administration [FDA]
Thyroid receptor (TR), a nuclear hormone receptor, plays an important role in development, proliferation, differentiation, metabolism, brain function, and cardiovascular system. […] To profile the Tox21 10K compound library in TR signaling, a cell-based GH3-TRE-Luc assay (GH3.TRE-Luc cell line, developed by the laboratory of Dr. Albertinka J. Murk, Wageningen University) was used to measure the inhibition of TR. GH3 (rat pituitary tumor) cells stably expressing a TR activity sensor consisting of two TR response elements and a luciferase reporter gene. The cytotoxicity of the Tox21 compound library against the GH3.TRE-Luc cell line was tested in parallel by measuring the cell viability using CellTiter-Fluor assay (Promega, Madison, WI) in the same wells.
Tox21 Assay Protocol Summary:
GH3.TRE-Luc cells were dispensed at 1500 cells/4 uL/well into 1536-well white solid bottom plates using a Multidrop Combi dispenser (Thermo Fisher Scientific Inc., Waltham, MA). After the assay plates were incubated at 37 C for 4 hours, 23 nL of library compound or DMSO controls was transferred to the assay plates by a pintool station (Kalypsys, San Diego, CA), followed by addition of 1 ul of T3 (1 nM, final concentration in the wells) to stimulate TR transactivation. The assay plates were incubated at 37 C for 23.5 h, and then 1 uL of CellTiter-Fluor reagent (Promega, Madision, WI) of measuring cytotoxicity was added to each well using a Bioraptr Flying Reagent Dispenser (FRD) workstation (Beckman Coulter, Indianapolis, IN, USA). The plates were incubated at 37C and 5% CO2 for additional 30 min, and fluorescence intensity was measured by a ViewLux plate reader (PerkinElmer, Shelton, CT).
For `COc1c(C)c2c(c(O)c1C/C=C(\C)CCC(=O)OCCN1CCOCC1)C(=O)OC2`, the Potency was 1.68 µM (active).

As to `COC(=O)C1=C(C)NC(C)=C(C(=O)OCCN2CCN(C(c3ccccc3)c3ccccc3)CC2)C1c1cccc([N+](=O)[O-])c1` (stereo not given), the Potency is 8.41 µM (active).

As to `CC(C)(c1cc(Br)c(OCC(Br)CBr)c(Br)c1)c1cc(Br)c(OCC(Br)CBr)c(Br)c1` (stereo not given), the Potency entry is “inactive”.

On to `CCC(=O)OC(=O)CC`, for which the Potency entry was “inactive”.

`CC(C(=O)O)c1ccc2c(c1)[nH]c1ccc(Cl)cc12` (stereo not given): the Potency result was “inactive”.

Consider `Cc1cc(C(C)(C)C)c(O)c(C)c1Cn1c(=O)n(Cc2c(C)cc(C(C)(C)C)c(O)c2C)c(=O)n(Cc2c(C)cc(C(C)(C)C)c(O)c2C)c1=O`, for which the Potency result is “inactive”.

`Cc1c2ccccc2c(C)c2c1ccc1ccccc12`: the Potency was 27 µM (active) and 13.7 µM (active).

As to `CC(C)(C)C1CCC(=O)CC1`, the Potency result is “inactive”.

For the molecule `COc1cccc(OC)c1C(=O)O`, the Potency entry is “inactive”.

Turning to `Cc1ccc(C)cc1`, the Potency entry is “inactive”.

In the case of `O=C1c2ccccc2C(=O)N1SC1CCCCC1`, the Potency is 30.6 µM (active) and 21.7 µM (active).

For `O=c1[nH]c2ccccc2n1CCCN1CCN(C(c2ccccc2)c2ccccc2)CC1`, the Potency was 23.7 µM (active).

In the case of `C=C(C)c1cccc(C(=C)C)c1`, the Potency entry was “inactive”.

On to `CCN1C(=O)c2ccccc2C1Nc1ccc(OCCN2CCCCC2)cc1` (stereo not given), for which the Potency result is “inactive”.

Turning to `CNC(=O)c1ccccc1Sc1ccc2c(/C=C/c3ccccn3)n[nH]c2c1`, the Potency entry is “inactive”.

Consider `CC(C)OC(=O)C(O)(CC(=O)O)CC(=O)O`, for which the Potency entry is “inactive”.

In the case of `CC(=O)[C@H]1CC[C@H]2[C@@H]3CCC4=CC(=O)CC[C@]4(C)[C@H]3CC[C@]12C`, the Potency was 60.8 µM (active).

`C[C@@H](O)[C@H](N)C(=O)O`: the Potency entry was “inactive”.

As to `CN1CCN(Cc2cc(-c3ccc4[nH]c(=O)oc4c3)co2)[C@@H](c2ccc(F)cc2)C1`, the Potency was 46.7 µM (active).

Take `CCCCC/C=C\C/C=C\CCCCCCCC(=O)O`: the Potency result was “inactive”.

Regarding `CC(C)CCCCCOC(=O)CCS`, the Potency result is “inactive”.

For `COc1ccc(-c2coc3cc(O)ccc3c2=O)cc1`, the Potency result is “inactive”.

Consider `COc1ccc(NC(=O)CC(C)=O)cc1`, for which the Potency entry was “inactive”.

Take `C[C@H]1NCc2cc(-c3ccc4c(=O)c(C(=O)O)cn(C5CC5)c4c3OC(F)F)ccc21`: the Potency entry was “inactive”.

Turning to `CCCCNS(=O)(=O)c1ccc(C)cc1`, the Potency result is “inactive”.

As to `OC1CCC(C2CCCCC2)CC1` (stereo not given), the Potency entry is “inactive”.

Consider `c1ccc(C(O[C@@H]2CCCN(CCc3ccc4c(c3)OCO4)C2)c2ccccc2)cc1`, for which the Potency was 24.3 µM (active).

In the case of `COC(=O)c1ccccc1OC`, the Potency entry was “inactive”.

Take `C=CC(C)(CCC=C(C)C)OC=O` (stereo not given): the Potency entry was “inactive”.

`O=C(/C=C/c1ccccc1)OC/C=C/c1ccccc1`: the Potency result was “inactive”.

Take `COC(=O)c1ccccc1C`: the Potency entry was “inactive”.

Consider `OC[C@@H](O)[C@@H](O)CO`, for which the Potency result was “inactive”.

Regarding `CN1CCC[C@@H]1CCO[C@](C)(c1ccccc1)c1ccc(Cl)cc1`, the Potency is 23.7 µM (active).

In the case of `O=C(O)c1cccc(C(F)(F)F)c1`, the Potency entry is “inactive”.

Regarding `CC(=O)c1ccc(C(C)=O)cc1`, the Potency entry was “inactive”.

With `O=[N+]([O-])c1cccc(C(F)(F)F)c1`, the Potency entry is “inactive”.

For `O=C(O)CCN(C1(C(=O)NO)CCCC1)S(=O)(=O)c1ccc(Oc2ccc(F)cc2)cc1`, the Potency entry was “inactive”.

With `CCC(C)[O-].CCC(C)[O-].CCOC(=O)/C=C(/C)[O-].[Al+3]`, the Potency result was “inactive”.

In the case of `OC1CCCc2ccccc21` (stereo not given), the Potency result is “inactive”.

Take `O=C(O)c1ccc2cc(C(=O)O)ccc2c1`: the Potency entry is “inactive”.
